Test results published in PubChem BioAssay.
The source made the active and inactive calls.

How the values were obtained:
[1] = small molecules captured by biotinylated probe aFSTL3 – biochemical, small-molecule microarray, fluorescence 635/667, stem cell growth factor project, primary screen (AID 1064); settings: higher = more signal;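 further: measures binding of the biotinylated anti-FSTL3 antibody to printed compounds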
[2] = binders from COS7 lysate, DM2A8 probe, primary screen, torsin A project, cell lysate, small-molecule microarray, fluorescence 635/667 (AID 1065); settings: higher = more signal, COS7 lysate expressing mutant human TOR1A
[3] = small molecules captured by biotinylated probe aFGF2 – biochemical, small-molecule microarray, fluorescence 635/667, stem cell growth factor project, primary screen (AID 1067); settings: higher = more signal;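 further: measures binding of biotinylated aFGF2 protein to printed compounds on slides; z-score merges feature fluorescence and signal-to-noise across triplicate slides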
[4] = small molecules captured by biotinylated probe aFGF10 – biochemical, small-molecule microarray, fluorescence 635/667, stem cell growth factor project, primary screen (AID 1071); settings: higher = more signal;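 further: score merges 667 nm spot intensity and signal to noise from triplicate slides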
[5] = target: Neurogenic locus notch homolog protein 2 (Homo sapiens) (UniProt Q04721); experiment: small molecules binding Notch2 protein – biochemical, small-molecule microarray, 635 nm fluorescence, stem cell growth factors, primary screen (AID 1073); settings: higher = more signal
[6] = target: Pro-neuregulin-1, membrane-bound isoform (Homo sapiens) (UniProt Q02297); experiment: small molecules binding neuregulin-1 protein – biochemical, small-molecule microarray, fluorescence 635/667, psychiatric disease protein project, primary screen (AID 1075); settings: NRG1 binding, 635 nm fluorescence, higher = more signal;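 further: score combines 667 nm spot fluorescence with signal to noise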
[7] = tested on: Neuregulin-1 EGF-like domain; experiment: small molecules binding NRG1 EGF domain – biochemical, small-molecule microarray, 635 nm fluorescence, primary screen (AID 1081); settings: higher = more signal;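 further: binding of the protein to compounds printed on small-molecule microarray slides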
[8] = FRG1 expression reporter modulators in myotubes – cell-based, C2C12 myotubes, firefly/Renilla luciferase, luminescence, FRG1 inhibition for FSHD, primary screen (AID 1084); settings: FRG1 promoter luciferase, higher = more signal, called active from +8 up or from −8 down
[9] = small molecules captured by biotinylated probe aFST – biochemical, small-molecule microarray, fluorescence 635/667, stem cell growth factor project, primary screen (AID 1086); settings: higher = more signal;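 further: score merges 667 nm fluorescence with signal-to-noise of each printed compound spot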
[10] = binders of probe aHhip on microarray, primary screen, stem cell growth factor project, biochemical, small-molecule microarray, fluorescence 635/667 (AID 1087); settings: higher = more signal;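 further: score merges spot fluorescence at 667nm with spot signal to noise ratio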

Sequence of Neurogenic locus notch homolog protein 2 (Homo sapiens) (Q04721 whole entry, looked up, canonical isoform): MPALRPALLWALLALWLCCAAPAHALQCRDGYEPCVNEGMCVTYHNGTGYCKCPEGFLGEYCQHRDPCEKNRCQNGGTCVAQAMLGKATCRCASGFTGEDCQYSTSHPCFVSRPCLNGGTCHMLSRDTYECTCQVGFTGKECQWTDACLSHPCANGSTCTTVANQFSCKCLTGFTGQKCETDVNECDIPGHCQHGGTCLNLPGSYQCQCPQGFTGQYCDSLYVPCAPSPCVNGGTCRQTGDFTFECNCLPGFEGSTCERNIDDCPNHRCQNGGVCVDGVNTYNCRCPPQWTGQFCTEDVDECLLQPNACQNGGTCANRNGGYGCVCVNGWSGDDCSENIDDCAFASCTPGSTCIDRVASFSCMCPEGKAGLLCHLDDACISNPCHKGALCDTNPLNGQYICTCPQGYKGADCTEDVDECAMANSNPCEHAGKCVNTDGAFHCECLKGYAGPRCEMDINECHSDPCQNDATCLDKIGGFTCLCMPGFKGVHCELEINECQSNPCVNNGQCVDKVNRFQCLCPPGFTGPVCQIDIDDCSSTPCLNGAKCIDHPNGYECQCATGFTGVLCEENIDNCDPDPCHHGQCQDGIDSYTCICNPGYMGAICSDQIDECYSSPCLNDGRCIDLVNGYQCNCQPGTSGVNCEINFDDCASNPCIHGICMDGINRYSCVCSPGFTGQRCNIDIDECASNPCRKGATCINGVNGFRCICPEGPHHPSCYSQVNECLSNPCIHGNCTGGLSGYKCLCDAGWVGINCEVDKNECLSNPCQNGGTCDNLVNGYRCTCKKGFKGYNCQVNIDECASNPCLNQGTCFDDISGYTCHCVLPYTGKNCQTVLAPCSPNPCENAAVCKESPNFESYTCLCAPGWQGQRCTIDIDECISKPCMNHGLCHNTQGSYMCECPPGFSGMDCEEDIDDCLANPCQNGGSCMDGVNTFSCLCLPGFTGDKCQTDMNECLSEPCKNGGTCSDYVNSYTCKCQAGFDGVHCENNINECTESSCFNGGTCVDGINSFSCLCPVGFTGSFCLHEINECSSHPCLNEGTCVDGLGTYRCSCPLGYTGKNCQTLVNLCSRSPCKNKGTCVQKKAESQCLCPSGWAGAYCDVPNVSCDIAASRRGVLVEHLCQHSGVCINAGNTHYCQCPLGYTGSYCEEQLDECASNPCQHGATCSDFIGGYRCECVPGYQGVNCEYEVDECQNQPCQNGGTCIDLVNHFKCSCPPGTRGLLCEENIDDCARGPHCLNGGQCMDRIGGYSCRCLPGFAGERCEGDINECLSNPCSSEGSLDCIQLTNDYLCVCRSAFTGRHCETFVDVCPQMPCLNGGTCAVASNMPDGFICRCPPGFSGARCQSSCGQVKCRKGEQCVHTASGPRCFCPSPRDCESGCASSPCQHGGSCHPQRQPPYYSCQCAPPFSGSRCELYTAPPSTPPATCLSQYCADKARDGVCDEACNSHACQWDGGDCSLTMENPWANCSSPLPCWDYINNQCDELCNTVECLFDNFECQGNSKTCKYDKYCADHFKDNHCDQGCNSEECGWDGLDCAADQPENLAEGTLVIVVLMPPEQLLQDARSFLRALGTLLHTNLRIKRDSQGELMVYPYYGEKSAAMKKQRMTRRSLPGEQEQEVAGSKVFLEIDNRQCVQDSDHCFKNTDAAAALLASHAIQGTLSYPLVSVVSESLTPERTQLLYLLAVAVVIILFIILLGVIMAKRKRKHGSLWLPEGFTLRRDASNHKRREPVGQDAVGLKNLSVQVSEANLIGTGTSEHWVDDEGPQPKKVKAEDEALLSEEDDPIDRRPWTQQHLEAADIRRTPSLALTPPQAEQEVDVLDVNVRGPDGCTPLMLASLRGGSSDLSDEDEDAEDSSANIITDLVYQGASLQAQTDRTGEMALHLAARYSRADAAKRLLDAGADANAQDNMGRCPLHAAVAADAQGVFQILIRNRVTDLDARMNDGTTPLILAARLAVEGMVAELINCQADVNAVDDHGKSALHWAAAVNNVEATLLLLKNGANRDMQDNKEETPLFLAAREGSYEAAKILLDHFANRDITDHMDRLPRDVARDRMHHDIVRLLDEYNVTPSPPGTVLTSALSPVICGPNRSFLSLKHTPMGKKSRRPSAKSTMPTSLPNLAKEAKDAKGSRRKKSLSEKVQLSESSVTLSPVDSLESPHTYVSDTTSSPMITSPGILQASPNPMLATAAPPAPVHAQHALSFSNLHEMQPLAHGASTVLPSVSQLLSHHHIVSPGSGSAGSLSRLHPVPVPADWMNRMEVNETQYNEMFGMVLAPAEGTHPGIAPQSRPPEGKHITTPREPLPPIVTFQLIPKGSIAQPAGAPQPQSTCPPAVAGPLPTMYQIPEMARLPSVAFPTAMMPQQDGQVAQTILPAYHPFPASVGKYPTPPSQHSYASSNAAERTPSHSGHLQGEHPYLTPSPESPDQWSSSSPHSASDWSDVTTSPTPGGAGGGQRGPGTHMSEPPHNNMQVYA
Sequence of Pro-neuregulin-1, membrane-bound isoform (Homo sapiens) (Q02297 whole entry, looked up, the tested form may be a part, canonical isoform): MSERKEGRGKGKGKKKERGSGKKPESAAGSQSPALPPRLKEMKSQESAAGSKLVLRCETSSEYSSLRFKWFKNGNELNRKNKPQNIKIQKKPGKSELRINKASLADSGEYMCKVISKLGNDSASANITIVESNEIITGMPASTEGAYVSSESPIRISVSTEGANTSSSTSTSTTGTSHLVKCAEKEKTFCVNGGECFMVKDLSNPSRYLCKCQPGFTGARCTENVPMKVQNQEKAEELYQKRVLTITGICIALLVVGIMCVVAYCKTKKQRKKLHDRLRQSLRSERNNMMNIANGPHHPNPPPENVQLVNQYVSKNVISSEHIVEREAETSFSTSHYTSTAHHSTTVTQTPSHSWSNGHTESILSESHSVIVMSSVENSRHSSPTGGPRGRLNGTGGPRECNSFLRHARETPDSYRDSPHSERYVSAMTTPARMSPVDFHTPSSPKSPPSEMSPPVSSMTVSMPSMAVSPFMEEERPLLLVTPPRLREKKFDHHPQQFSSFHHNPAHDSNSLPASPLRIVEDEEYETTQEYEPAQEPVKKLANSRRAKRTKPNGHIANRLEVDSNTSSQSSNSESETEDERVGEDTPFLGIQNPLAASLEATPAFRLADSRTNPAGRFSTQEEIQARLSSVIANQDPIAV

O=C1C[C@@](C(=O)NCC(F)(F)F)(c2ccc([N+](=O)[O-])cc2)[C@@H](c2ccc(CO)cc2I)N1C1CCCCC1
composite z-score [1]: -0.0205
composite z-score [2]: 0.95
composite z-score [3]: -0.0257
composite z-score [4]: 0.19
composite z-score [5]: 1.46
composite z-score [6]: 0.811
composite z-score [7]: 1.24
z-score [8]: 0.467 (inactive)
composite z-score [9]: 0.414
composite z-score [10]: -0.0994

O=C1C[C@@](C(=O)NC2CC2)(c2ccc([N+](=O)[O-])cc2)[C@@H](c2ccc(CO)cc2I)N1C1CCCCC1
composite z-score [1]: -0.407
composite z-score [2]: 0.722
composite z-score [3]: 0.0043
composite z-score [4]: 0.496
composite z-score [5]: 0.677
composite z-score [6]: 1.04
composite z-score [7]: 1.34
z-score [8]: -0.165 (inactive)
composite z-score [9]: 0.419
composite z-score [10]: 0.075

CCOC(=O)C[C@H]1[C@H](OC(=O)c2ccccc2-c2ccccc2)[C@@H](NC(=O)CC(C)C)c2cc(OCCCO)ccc2N1C(=O)Cc1ccc(OC)cc1
composite z-score [1]: -0.259
composite z-score [2]: 0.43
composite z-score [3]: -0.104
composite z-score [4]: 0.225
composite z-score [5]: 0.135
composite z-score [6]: 0.173
composite z-score [7]: -0.155
z-score [8]: 0.506 (inactive)
composite z-score [9]: 0.327
composite z-score [10]: -0.199

CCOC(=O)C[C@H]1[C@H](OC(=O)c2ccc(C(=O)c3ccccc3)cc2)[C@@H](NC(=O)c2ccccc2)c2cc(OCCCO)ccc2N1C(=O)Cc1ccc(OC)cc1
composite z-score [1]: 0.0814
composite z-score [2]: 0.128
composite z-score [3]: -0.0502
composite z-score [4]: 0.153
composite z-score [5]: 0.12
composite z-score [6]: -0.126
composite z-score [7]: 0.532
z-score [8]: -1.09 (inactive)
composite z-score [9]: 0.0512
composite z-score [10]: -0.0237

C=CCNC(=O)[C@@H]1[C@H]2C(=O)O[C@H](c3ccccc3)[C@H](c3ccccc3)N2[C@H](c2ccc(O)cc2)[C@@]12C(=O)Nc1ccc(C#CCNC(N)=O)cc12
composite z-score [1]: 0.0358
composite z-score [2]: 0.135
composite z-score [3]: -0.114
composite z-score [4]: -0.172
composite z-score [5]: -0.383
composite z-score [6]: 0.623
composite z-score [7]: -0.0033
z-score [8]: 1.57 (inactive)
composite z-score [9]: -0.633
composite z-score [10]: -0.226

Cc1ccc([C@@H]2C[C@@H](Sc3ccccc3)[C@H](C(=O)O)CN2S(=O)(=O)c2ccc(C)cc2)cc1
composite z-score [1]: -0.0057
composite z-score [2]: 0.414
composite z-score [3]: 0.0512
composite z-score [4]: 0.983
composite z-score [5]: 1.59
composite z-score [6]: 1.57
composite z-score [7]: 1.35
z-score [8]: -3.65 (inactive)
composite z-score [9]: 0.936
composite z-score [10]: 0.0373

O=C1N[C@@H](Cc2ccccc2)C(=O)N2[C@@H]1C[C@@H](C(=O)O)[C@H]2c1cccc(OCCO)c1
composite z-score [1]: 0.0693
composite z-score [2]: 0.571
composite z-score [3]: 0.0127
composite z-score [4]: 0.801
composite z-score [5]: 0.399
composite z-score [6]: 1.54
composite z-score [7]: 1.38
z-score [8]: 9.18 (active)
composite z-score [9]: 0.166
composite z-score [10]: -0.0237

CC(C)c1ccc(NN2C(C(O)c3ccc(B(O)O)cc3)C=CC3C(=O)N(c4ccccc4)C(=O)C32)cc1 (stereo not given)
composite z-score [1]: 0.842
composite z-score [2]: 0.0275
composite z-score [3]: 0.185
composite z-score [4]: 1.13
composite z-score [5]: 1.63
composite z-score [6]: 1.19
composite z-score [7]: 1.15
z-score [8]: 0.87 (inactive)
composite z-score [9]: 1.67
composite z-score [10]: 0.0722

O=C(NC1CC1)[C@@H]1c2ccccc2C(=O)N(Cc2ccccc2Cl)[C@H]1c1ccc(CO)cc1
composite z-score [1]: -0.255
composite z-score [2]: 0.256
composite z-score [3]: -0.104
composite z-score [4]: 0.486
composite z-score [5]: 0.532
composite z-score [6]: 0.93
composite z-score [7]: 1.32
z-score [8]: -2.22 (inactive)
composite z-score [9]: 0.882
composite z-score [10]: -0.15

C=CCN1C(=O)[C@]2(O[C@H](CCn3cc([C@H](O)c4ccccc4)nn3)[C@@H]([Si](C)(C)c3ccc(OC)cc3)[C@@H]2C)c2ccccc21
composite z-score [1]: 0.202
composite z-score [2]: -0.602
composite z-score [3]: -0.0894
composite z-score [4]: -0.264
composite z-score [5]: -0.439
composite z-score [6]: 0.093
composite z-score [7]: -0.0113
z-score [8]: -0.356 (inactive)
composite z-score [9]: -0.366
composite z-score [10]: -0.264

COc1ccc(CCNC(=O)[C@@]2(Sc3ccc(C)cc3)CC(=O)N(C(C)C)[C@@H]2c2ccc(CO)cc2I)cc1
composite z-score [1]: -0.0354
composite z-score [2]: -0.566
composite z-score [3]: 0.0376
composite z-score [4]: -0.341
composite z-score [5]: -0.83
composite z-score [6]: -0.387
composite z-score [7]: 0.31
z-score [8]: -0.132 (inactive)
composite z-score [9]: 0.238
composite z-score [10]: -0.511

CCCC[C@@H]1C[C@H]1[C@@H](NC(=O)c1ccccc1)c1ccc(C(=O)OC)cc1
composite z-score [1]: 1.37
composite z-score [2]: -0.0965
composite z-score [3]: -0.0273
composite z-score [4]: -0.282
composite z-score [5]: -0.547
composite z-score [6]: -0.273
composite z-score [7]: -0.544
z-score [8]: 0.191 (inactive)
composite z-score [9]: -0.303
composite z-score [10]: 0.35

CC(C)[Si](C#Cc1ccc(Oc2ccccc2)cc1)(O[Si](C#Cc1ccc(Oc2ccccc2)cc1)(C(C)C)C(C)C)C(C)C
composite z-score [1]: -0.496
composite z-score [2]: 0.253
composite z-score [3]: -0.133
composite z-score [4]: 0.967
composite z-score [5]: 0.766
composite z-score [6]: -0.0929
composite z-score [7]: 0.664
z-score [8]: -0.421 (inactive)
composite z-score [9]: -0.0273
composite z-score [10]: -0.0994

CC(C)CNC(=O)[C@@]1(Cc2ccccc2I)c2ccccc2C(=O)N(C2CCCCC2)[C@H]1c1ccc(CO)cc1
composite z-score [1]: 0.654
composite z-score [2]: 1.26
composite z-score [3]: 0.162
composite z-score [4]: 0.685
composite z-score [5]: 0.142
composite z-score [6]: 0.925
composite z-score [7]: 1.05
z-score [8]: -3.41 (inactive)
composite z-score [9]: 0.481
composite z-score [10]: 0.702

CCC(CC)C(O)C1C=CC2C(=O)NC(=O)C2N1Nc1ccccn1 (stereo not given)
composite z-score [1]: -0.164
composite z-score [2]: 0.247
composite z-score [3]: 0.0119
composite z-score [4]: 0.368
composite z-score [5]: 0.795
composite z-score [6]: 0.675
composite z-score [7]: 1.12
z-score [8]: 0.32 (inactive)
composite z-score [9]: 0.305
composite z-score [10]: 0.0139

Cc1ccc(S[C@]2(C(=O)O)CC(=O)N(C(C)C)[C@@H]2c2ccc(CO)cc2I)cc1
composite z-score [1]: 1.83
composite z-score [2]: 1.16
composite z-score [3]: 0.0477
composite z-score [4]: -0.0395
composite z-score [5]: 0.175
composite z-score [6]: 1.89
composite z-score [7]: 1.16
z-score [8]: -0.974 (inactive)
composite z-score [9]: 1.33
composite z-score [10]: -0.148
